According to PubChem BioAssay AID447 (National Center for Advancing Translational Sciences (NCATS), 2006):
Hit rate of the full screen: of about 69,000 compounds, fewer than 10 were called active. Roughly 100% stayed inconclusive and do not appear here. The rule behind the calls is not given here. The list shows a part of the results.

molecular target: UDP-N-acetylglucosamine--peptide N-acetylglucosaminyltransferase 110 kDa subunit (Homo sapiens) (UniProt O15294); assay: O-Glc NAc Transferase (sOGT); details: sOGT fluorescence polarization UDP-GlcNAc probe displacement
From the text: NIH Molecular Libraries Screening Centers Network [MLSCN]
NIH Chemical Genomics Center [NCGC]
Suzanne Walker [Harvard Medical School]
OGT is the sole enzyme that mediates the attachment of O-GlcNAc groups to serine and threonine residues in the nucleus and cytoplasm of eukaryotic cells, and no specific inhibitors are known. This type of glycosylation is involved in signal transduction and plays a key role in many essential cellular processes. High O-GlcNAc levels have been correlated to insulin resistance and type 2 diabetes. In addition to elucidating the role of O-GlcNAc in cellular processes, inhibitors of OGT might be useful in studying and perhaps treating type 2 diabetes. Since HTS-amenable direct assay for OGT activity is currently unavailable, a simpler substrate-displacement screen was performed. The signal measured is based on the change in fluorescence polarization of a fluorescein-labeled UDP-GlcNAc upon displacement from its complex with OGT. Recombinant truncated version of the enzyme, sOGT, as well as labeled probe, were made available by Suzanne Walker and Benjamin Gross, Harvard Medical School. […]
Three uL of reagents were dispensed to 1536-well Greiner black plates. […] The plates were incubated for 15 min at room temperature, and then read on ViewLux (Perkin-Elmer) High-throughput CCD imager using fluorescein polarization filter set and 45 seconds exposure time. […]

Sequence of UDP-N-acetylglucosamine--peptide N-acetylglucosaminyltransferase 110 kDa subunit (Homo sapiens) (O15294 whole entry, looked up): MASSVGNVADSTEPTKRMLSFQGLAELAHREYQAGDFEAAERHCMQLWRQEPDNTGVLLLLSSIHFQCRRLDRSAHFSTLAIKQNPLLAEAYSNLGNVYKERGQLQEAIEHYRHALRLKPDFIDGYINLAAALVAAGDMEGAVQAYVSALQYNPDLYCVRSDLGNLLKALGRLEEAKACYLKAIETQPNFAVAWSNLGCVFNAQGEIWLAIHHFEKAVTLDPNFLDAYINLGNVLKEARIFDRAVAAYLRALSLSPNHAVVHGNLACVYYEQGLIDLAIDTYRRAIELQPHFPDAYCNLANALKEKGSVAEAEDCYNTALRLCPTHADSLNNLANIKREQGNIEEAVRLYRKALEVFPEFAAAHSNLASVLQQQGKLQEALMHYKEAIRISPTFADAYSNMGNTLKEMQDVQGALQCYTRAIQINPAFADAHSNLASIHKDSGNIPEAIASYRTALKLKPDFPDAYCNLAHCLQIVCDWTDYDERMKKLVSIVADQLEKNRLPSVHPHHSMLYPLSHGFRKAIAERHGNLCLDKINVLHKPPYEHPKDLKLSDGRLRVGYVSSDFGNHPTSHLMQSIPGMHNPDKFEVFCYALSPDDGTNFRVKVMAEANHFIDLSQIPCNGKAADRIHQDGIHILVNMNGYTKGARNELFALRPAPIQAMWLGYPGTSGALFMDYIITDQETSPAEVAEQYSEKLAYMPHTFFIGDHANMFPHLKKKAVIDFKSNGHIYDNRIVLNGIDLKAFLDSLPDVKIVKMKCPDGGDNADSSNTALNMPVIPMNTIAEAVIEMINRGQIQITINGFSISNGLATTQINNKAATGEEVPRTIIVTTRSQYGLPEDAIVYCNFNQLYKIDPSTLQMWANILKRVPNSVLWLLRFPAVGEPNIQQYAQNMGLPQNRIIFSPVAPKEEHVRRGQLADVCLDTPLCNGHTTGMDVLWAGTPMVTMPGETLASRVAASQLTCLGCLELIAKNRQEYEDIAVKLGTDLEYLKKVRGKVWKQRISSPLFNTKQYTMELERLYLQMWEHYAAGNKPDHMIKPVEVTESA

Compound | Potency
O=C1CCCN1CC#CCN1CCCC1 | 29.9 µM (active)
